Compound activity as filed in PubChem.
In the library only some 4.7% were active in any assay of this set; here they are far more common.
SUMO HTRF inh = inhibitors of human SUMOylation (UBC9) | hit rate 0.36% among 290,000 | inhibition, % at 35 µM | HTRF SUMOylation assay, SAE1/SAE2 + UBC9, in vitro | P63279; in the data active = inhibition above about 50%, passing the limit was not always enough; inconclusive = no clear call, values can overlap the other calls
Target sequence (P63279 whole entry, looked up): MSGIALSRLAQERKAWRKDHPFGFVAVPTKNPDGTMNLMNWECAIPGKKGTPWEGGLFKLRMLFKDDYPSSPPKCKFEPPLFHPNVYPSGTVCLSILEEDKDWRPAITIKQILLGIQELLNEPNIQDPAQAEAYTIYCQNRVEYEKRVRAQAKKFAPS
PABP1 MLLE inh = inhibitors of microRNA-mediated deadenylation, human PABP1 MLLE binding. P11940. GST-MLLE / FITC-PAM2 fluorescence polarization. inhibition, % at 20 µM. hit rate 0.36% among 360,000. AID 588489; in the data active = inhibition above about 35%, passing the limit was not always enough;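 also: plate controls were DMSO wells with GST-MLLE for no effect and wells lacking GST-MLLE protein for full effect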
Efflux pump inh = antifungal efflux pump inhibition, Nile Red retention; hit rate 0.44% among 330,000; inhibition, % at 10 µM; AID 485275; S. cerevisiae Candida pump triplex;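 active = plate passing quality check with inhibition over a set limit, or well fluorescence over plate mean plus 4 SD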;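 also: Nile Red retained in pooled yeast measured as flow cytometry median fluorescence; 0% = buffer negative control and 100% = Enniatin B positive control; higher means more Nile Red kept so more efflux inhibition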
ALR H2O2 inh = human ALR oxidase inhibition via reduced H2O2; inhibition, % (concentration not given with the values); purified ALR, DTT oxidation, H2O2 HRP-luminol luminescence; AID 485317; P55789; hit rate 3.8% among 290,000;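 active = mean replicate inhibition above about 79%, with every replicate also reaching it, limit read from the data; inconclusive = only one of the two criteria met; inactive = mean below limit and not every replicate reaching it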
Target sequence (P55789 whole entry, looked up): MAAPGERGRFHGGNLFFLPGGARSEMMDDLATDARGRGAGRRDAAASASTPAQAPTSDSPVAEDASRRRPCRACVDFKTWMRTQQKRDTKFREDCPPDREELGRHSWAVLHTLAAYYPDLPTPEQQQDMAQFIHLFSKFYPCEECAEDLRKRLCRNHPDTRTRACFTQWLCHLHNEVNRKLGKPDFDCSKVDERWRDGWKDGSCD
eIF4H inh = inhibitors of RNA binding by human eIF4H; Q15056; eIF4H fluorescence polarization binding assay; inhibition, % at 35 µM; hit rate 0.94% among 290,000; AID 2012;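 also: calls also rest on retests at 20 µM and on dose response follow-up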
PABP polyA inh = blocks human PABP binding to poly(A) RNA | fluorescence polarization | inhibition, % at 35 µM | hit rate 1% among 290,000;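 also: calls also rest on retests at 20 µM and on dose response follow-up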
* hit, by the source's call; u = inconclusive; x = not tested or not shown; + = active, no number. Unless noted, no rule for the calls is given here.

SMILES	SUMO HTRF inh	PABP1 MLLE inh	Efflux pump inh	ALR H2O2 inh	eIF4H inh	PABP polyA inh
CC(C)(CCC(=S)N1CCOCC1)C1CCCCC1	-4.3	42.4*	-0.1	-3.1	-1.5	19.1
COc1cccc(/C=N/NC(=O)c2ccncc2)c1OC(=O)c1ccc(Br)cc1	-8.7	58.7*	-0.1	-6.3	u	u
Fc1ccc(-n2c(-c3ccco3)nc3nc4ccccc4nc32)cc1	26.2	-32.1	-0.2	52.0	86.1*	94.1*
O=C1N=C2SCCN2/C1=C\c1ccccc1Cl	0.0	39.4*	-0.1	0.3	-8.0	-4.6
Cc1cc2cc(C(c3nnnn3Cc3ccco3)N3CCc4ccccc43)c(=O)[nH]c2cc1C (stereo not given)	30.6	-4.0	-0.1	33.5	26.2*	76.6*
O=C(Nc1ccccc1N1CCCCC1)c1ccc(Cl)cc1	13.2	-10.0	-0.4	46.8	3.3	-10.0
COc1cc(C2Nn3c(nnc3-c3ccccc3OC)S2)ccc1O (stereo not given)	-3.0	-11.9	0.0	98.7*	1.3	-8.7
CC(=O)Nc1ccc(S(=O)(=O)NNC(=O)c2ccc3c(c2)OCO3)cc1	-1.4	16.3	0.4	15.1	-10.2	9.6
COc1ccc(NC(=O)c2ccc(COCC(F)(F)C(F)F)cc2)cc1OC	3.8	12.9	0.0	-6.9	-6.3	-0.9
CC(C(=O)NCCc1ccc(Cl)cc1)n1c(=O)c2cccn2c2cccnc21 (stereo not given)	12.7	4.7	-0.1	-1.9	-5.9	-5.6
CCCCOc1cccc(C(=O)Nc2ccc(NC(=O)c3cccs3)cc2)c1	13.6	3.1	0.7	x	-8.0	-1.6
CN(CCOc1ccc(Cl)cc1)C(=O)CN1C(=O)NC2(CCCCC2)C1=O	x	-7.0	0.0	-3.5	x	x
Cn1c2c(c(=O)c3ccccc31)CCC(C)(C)O2	24.6	-3.9	0.1	5.6	1.8	0.2
CC(C(=O)Nc1sccc1C(N)=O)N1C(=O)C2CC=CCC2C1=O (stereo not given)	6.8	2.8	0.0	96.8*	-1.9	-2.7
C[C@H]1CN(S(=O)C(C)(C)C)[C@@H](CCO)/C1=C\CCO (stereo not given in full)	x	-9.0	x	x	x	x
Cc1cc(C)n(CC(=O)NNC(=O)CCCOc2ccc(Cl)cc2C)n1	2.4	7.6	-0.1	-1.2	-9.7	-3.0
CC(=O)C1=C(O)C(=O)N(c2cccc(C(=O)O)c2)C1c1ccc(F)cc1 (stereo not given)	-17.1	-11.6	-0.4	-0.5	u	54.0*
Cc1ccc(S(=O)(=O)NCC(=O)OCc2csc(CC(=O)Nc3ccccc3C)n2)cc1C	x	-18.3	x	x	x	x
Cc1cc(C(=O)COc2ccc3ccc(=O)oc3c2)c(C)n1Cc1cccs1	13.9	2.1	0.0	87.5*	5.5	12.1
CCOC(=O)c1nn(-c2ccc(F)cc2)c(=O)c(C#N)c1C	16.4	10.5	0.1	-8.1	-3.7	3.1
O=C(CSc1nnc(-c2cccnc2)o1)Nc1ccccc1Br	28.8	9.5	-0.2	-10.0	-9.4	-3.0
Nc1c(C(=O)c2ccc(Cl)cc2)oc2ccccc12	-9.3	13.2	0.1	-4.3	+	61.7*
COc1ccc(CCNC(=O)CC(c2ccccc2)c2cccc(C)c2O)cc1OC (stereo not given)	-18.8	-14.6	-0.1	45.0	-6.8	0.7
CC(C)N(C)c1ncnc2c1ncn2[C@H]1CN(CCc2ccccc2)C[C@@H](CO)O1	x	8.9	x	x	x	x
CN1C=CC=C/C1=C1\SC(=S)N(C2CCCCC2)C1=O	11.3	33.4	-0.1	98.9*	-4.6	-11.8
SMILES	SUMO HTRF inh	PABP1 MLLE inh	Efflux pump inh	ALR H2O2 inh	eIF4H inh	PABP polyA inh
CC(C)C[C@H](N)c1nnc(S(=O)(=O)Cc2ccc(F)cc2)o1	-23.7	3.7	0.1	98.2*	-2.4	20.7
COc1ccc(N(CC(=O)NCCC2=CCCCC2)S(=O)(=O)c2ccc(C)cc2)cc1	5.4	x	-0.2	-1.0	2.7	-0.7
Cc1cccc(C2Nc3cccc4cccc(c34)N2)c1	-2.0	-5.8	0.3	-6.6	52.8*	16.7
O=C(O)Cc1c[nH]c2ccccc12	x	0.9	0.0	-9.5	x	x
Oc1cccc(Nc2c3ccccc3nc3ccccc23)c1	2.2	16.2	-0.3	99.3*	u	u
COc1cccc2c(N/N=C/c3ccccc3)cc(C)nc12	-7.4	-5.2	0.2	87.1*	-10.9	-7.6
COC(=O)C1=C(C)N(C)C(=O)/C1=C\c1ccco1	21.4	11.0	-0.1	2.0	-2.0	7.0
Cc1cccc(C)c1C(=NCCN(C)C)c1ccccc1	x	1.8	0.1	2.8	x	x
Cc1ccc(C)c(NC(=O)CSc2n[nH]c(-c3ccncc3)n2)c1	-4.3	-15.6	0.0	-31.6	-10.9	-5.6
CCOc1cc(NC(=O)c2ccccn2)c(OCC)cc1NC(=O)c1ccccc1	5.1	-4.1	0.0	-4.9	4.1	-3.9
CC1=C(C(=O)c2ccccc2)C(c2ccc(O)cc2)NC(=S)N1 (stereo not given)	12.1	-141.1	0.0	6.0	8.1	3.6
Cc1cccc(NC(=O)c2ccccc2C(=O)Nc2cccc(C)c2)c1	x	7.9	0.0	-2.7	x	x
CC(OC(=O)C1=Cc2ccccc2OC1)C(=O)NCC1CCCO1 (stereo not given)	x	3.1	x	x	x	x
Cc1cc(SCC(=O)N/N=C/c2ccc(O)c(O)c2)c(C)cc1Br	-20.6	0.8	-0.2	98.8*	4.6	1.9
COc1ccc(NC2CCCN(C(=O)CCN3CCOCC3)C2)cc1 (stereo not given)	6.1	2.0	0.0	98.7*	2.8	-4.6
COc1ccc(/C=N/N2CCN(C)CC2)cc1O	-15.1	4.5	0.1	98.8*	4.9	7.0
O=C(Nc1cccnc1)c1cn(-c2ccccc2)nc1-c1cccs1	-13.9	-0.1	0.0	6.6	3.5	-1.8
Cc1ccc(CN(C)C(=O)CCc2nc3sc4c(c3c(=O)[nH]2)CCCC4)o1	1.2	-1.1	0.2	98.2*	7.8	2.0
CC12CCC(C(=O)OC3CCCCC3)(OC1=O)C2(C)C (stereo not given)	20.0	1.0	0.0	-1.5	-10.3	-2.3
COc1ccc2nc3n(c(=O)c2c1)-c1cc(Cl)ccc1C(=O)NC3Cc1ccccc1 (stereo not given)	x	x	-0.3	-0.1	x	x
COc1cc(C(=O)OC(C)c2ccc(F)cc2)ccc1OCC(=O)N1CCOCC1 (stereo not given)	x	-13.1	0.0	3.6	x	x
COc1ccc(-c2nc(C#N)c(NCc3ccc(C)cc3)o2)cc1OC	15.3	5.4	-0.1	-4.6	-0.1	-17.4
COc1ccc(C(=O)Oc2ccc(/C=N/O)cc2)cc1	-25.3	-2.9	0.1	90.5*	-4.2	5.2
Nc1ccc2nc(NC(=O)C3CCCCC3)sc2c1	1.6	7.7	0.1	98.8*	-3.8	-1.0
CCc1nnc(NC(=O)CSc2nc3[nH]c(=O)cc(O)c3s2)s1	x	13.2	0.1	99.4*	x	x
COc1ccccc1N(C(=O)c1snc(C(N)=O)c1N)C(C(=O)NC1CCCC1)c1ccc2ncccc2c1 (stereo not given)	12.9	-2.8	0.0	-1.2	8.2	0.4
O=c1c(Cl)cc(Cl)nn1-c1ccccc1	-13.7	-24.3	0.0	97.8*	-0.1	34.9
